Consider 40 compounds from PubChem BioAssay (NCATS).

Structures are written as SMILES. Records with an inconclusive call do not appear. Values without a mark were called inactive. Active and inactive are the calls of the source. Unless noted, the call rests on the fitted dose curve; in most records, active means well fitted curve in either direction with a large enough effect (not every such curve was filed as active); inconclusive means small, poorly fitted or top-dose-only effect, or another doubt; inactive means flat fitted curve, though single readings scatter.

Chain of Cytochrome P450 1A2 (Homo sapiens) (P05177 whole entry, looked up): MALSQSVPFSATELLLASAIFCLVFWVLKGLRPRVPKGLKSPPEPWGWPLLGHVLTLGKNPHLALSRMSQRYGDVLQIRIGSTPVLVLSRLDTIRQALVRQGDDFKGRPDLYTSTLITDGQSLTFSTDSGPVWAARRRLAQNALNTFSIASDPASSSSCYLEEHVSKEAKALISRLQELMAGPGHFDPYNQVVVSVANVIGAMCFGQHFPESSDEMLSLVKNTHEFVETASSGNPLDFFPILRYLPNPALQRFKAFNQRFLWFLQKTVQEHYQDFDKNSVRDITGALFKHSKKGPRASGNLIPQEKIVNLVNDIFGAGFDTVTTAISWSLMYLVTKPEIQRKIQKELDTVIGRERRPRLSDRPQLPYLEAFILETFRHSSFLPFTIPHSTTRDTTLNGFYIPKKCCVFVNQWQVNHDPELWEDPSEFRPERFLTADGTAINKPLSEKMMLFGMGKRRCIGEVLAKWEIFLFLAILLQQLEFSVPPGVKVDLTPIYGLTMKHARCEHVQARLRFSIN

System in one assay: not listed separately
Nature of the assay: AP1 Signaling Pathway (AID 357). Further: on the % scale 0 is the no-effect control and ±100 the full control effect. Conditions: ME-180 AP-1-bla reporter, EGF-induced, beta-lactamase ratio, 5 h; at 7.69 µM (top of the series) unless noted. Summed up: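 ME-180 cells with beta-lactamase reporter under AP-1 response element, stimulated with EC50 EGF; compounds tested in titration series, 5 h at 37 °C. CCF4 substrate added 2.5 h at room temperature; 460/530 nm emission ratio gave %activity and AC50.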
Take `Cc1cccc(CNc2ncncc2-c2ccccc2CN(C)C)c1`: the activity change, negative = inhibition is 1.18%.
Still for that read-out and setting: the figure for `COc1ccc(Oc2ncc3nc(-c4cc(F)cc(F)c4)c(=O)n(C4CC4)c3n2)cc1` is -9.27%; for `O=c1c(-c2ccccc2)nc2cnc(Oc3ccccc3)nc2n1C[C@H]1CCCO1` it is 180%; for `COc1ccccc1-c1nccc(N2CCN(C)CC2)n1` it is 15.6%.
Consider `Cc1nc2cnc(N3CCN(C)CC3)nc2n(CCc2ccccc2)c1=O`, for which the activity change, negative = inhibition is 0.08%.
Same read-out and setting: the same measure for `COc1cccc(-c2cncnc2NCCN2CCOCC2)c1`: 24.4%; for `O=c1c(CCc2ccccc2)nc2cnc(Oc3ccccc3)nc2n1C1CC1`: -15.6%.
Same read-out and setting: the figure for `CCNc1ncc2ncc(=O)n(Cc3ccc(F)cc3)c2n1` is -23.6%; for `c1ccc(CNc2nc(-c3cccnc3)nc3ccccc23)cc1` it is -20.2%; for `Cn1c(=O)c(-c2ccccc2)nc2cnc(N3CCOCC3)nc21` it is -2.38%.
Same read-out and setting: the figure for `CN1CCN(c2ncc3nc(-c4cn(C)c5ccccc45)c(=O)n(C[C@H]4CCCO4)c3n2)CC1` is -8.04%.
Consider `COc1cccc(-c2nc(NC3CC3)c3ccccc3n2)c1`, for which the activity change, negative = inhibition was -6.5%.
Still for that read-out and setting: the same measure for `O=c1c(-c2cccc(F)c2)nc2cncnc2n1Cc1ccc(F)cc1`: -9.74%.
Still for that read-out and setting: the figure for `COc1ccc(CNc2ncncc2-c2ccccc2OC)c(OC)c1` is -23.4%.
The same measure, in the same setting: the same measure for `COCCn1c(=O)c(-c2cccs2)nc2cnc(Oc3ccccc3)nc21`: 16.7%.
For the compound `CN(C)c1ncnc2ccc(-c3cccc(NS(C)(=O)=O)c3)cc12`, the activity change, negative = inhibition was -26.5%.
On the same count and under the same terms, the same measure for `COc1ccc(Oc2ncc3nc(-c4ccc(F)cc4)c(=O)n(C[C@H]4CCCO4)c3n2)cc1`: -23.4%; for `CN(C)c1ncc2nc(CCc3ccccc3)c(=O)n(CCC#N)c2n1`: -11%.
The same measure, in the same setting: the same measure for `CN(C)c1ncc2nc(CCc3ccccc3)c(=O)n(CCc3ccccc3)c2n1`: -11.1%; for `O=c1c(CCc2ccccc2)nc2cnc(Nc3ccccc3)nc2n1C[C@H]1CCCO1`: 16.4%; for `CCNc1ncc2nc(CCc3ccccc3)c(=O)n(Cc3cccc(OC)c3)c2n1`: 16.5%.
`COCCn1c(=O)c(-c2cc(F)cc(F)c2)nc2cnc(N3CCN(C)CC3)nc21`: the activity change, negative = inhibition was 19.3%.
Still for that read-out and setting: the figure for `COc1ccccc1CNc1cc(-c2ccccc2CN(C)C)ncn1` is 4.71%.
Turning to `CN(Cc1ccco1)c1nc(-c2ccccc2C(F)(F)F)nc2ccccc12`, the activity change, negative = inhibition is 23.8%.
The same measure, in the same setting: the figure for `O=c1c(CCc2ccccc2)nc2cnc(N3CCOCC3)nc2n1-c1ccccc1` is 1.07%.
Still for that read-out and setting: the figure for `O=c1c(CCc2ccccc2)nc2cnc(N3CCNCC3)nc2n1Cc1cccs1` is 7.64%.
On the same count and under the same terms, the figure for `N#CCCn1c(=O)c(-c2cccc(C#N)c2)nc2cnc(Oc3cccc(Cl)c3)nc21` is -14.2%; for `COc1ccccc1-c1ccc2ncnc(N3CCNCC3)c2c1` it is 4.97%; for `COc1ccccc1-c1nccc(NCc2cccs2)n1` it is 15.8%.
For `Clc1ccccc1-c1nc(-n2ccnc2)c2ccccc2n1`, the activity change, negative = inhibition is -5.23%.
As for `COc1ccc(-n2c(=O)c(CCc3ccccc3)nc3cnc(OC)nc32)cc1`, the activity change, negative = inhibition is -14.2%.
Same read-out and setting: the figure for `COc1ccc(Oc2ncc3nc(-c4cccc(C#N)c4)c(=O)n(Cc4cccc(OC)c4)c3n2)cc1` is 7.45%.
Still for that read-out and setting: the same measure for `N#Cc1cccc(-c2nc(NCCN3CCOCC3)c3ccccc3n2)c1`: -13%.

The next assay concerns the target Cytochrome P450 1A2 (Homo sapiens) (UniProt P05177). The experiment in a line: p450-cyp1a2 (AID 410; calls by dose curve; further: potency means the concentration at half of the fitted maximal effect;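 on activity change, negative = inhibition: -100% = full effect of reference inhibitor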). Particulars: recombinant CYP1A2, luciferin-ME demethylation, luminescence; series mostly up to 57 µM; activity change, negative = inhibition: at the top concentration. The essentials: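 Inhibition was calculated relative to 57 uM furafylline (full inhibition). The reaction used human CYP1A2 at 20nM with Luciferin-ME at its Km, 100uM, driven by an NADPH-regenerating system for 60 min at room temperature.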
`Cc1nc2cnc(N3CCN(C)CC3)nc2n(CCc2ccccc2)c1=O`: the Potency was 10 µM (active).
The same measure, in the same setting: the same measure for `COc1cccc(-c2cncnc2NCCN2CCOCC2)c1`: 15.8 µM (active).
On the same count and under the same terms, the figure for `O=c1c(CCc2ccccc2)nc2cnc(Oc3ccccc3)nc2n1C1CC1` is 7.94 µM (active).
Still for that read-out and setting: the figure for `CCNc1ncc2ncc(=O)n(Cc3ccc(F)cc3)c2n1` is 1 µM (active); for `c1ccc(CNc2nc(-c3cccnc3)nc3ccccc23)cc1` it is 0.398 µM (active).
On to `COc1cccc(Cn2c(=O)cnc3cnc(Nc4cccc(OC)c4)nc32)c1`, for which the Potency is 3.98 µM (active).
On to `COc1cccc(-c2ccc3ncnc(NCc4cnc(C)cn4)c3c2)c1`, for which the Potency is 2.51 µM (active).
On the same count and under the same terms, the figure for `Cn1c(=O)c(-c2ccccc2)nc2cnc(N3CCOCC3)nc21` is 2 µM (active).
Turning to `CN1CCN(c2ncc3nc(-c4cn(C)c5ccccc45)c(=O)n(C[C@H]4CCCO4)c3n2)CC1`, the Potency was 6.31 µM (active).
The same measure, in the same setting: the figure for `COc1ccc2[nH]cc(CCNc3ncnc4ccc(-c5ccoc5)cc34)c2c1` is 0.316 µM (active).
On the same count and under the same terms, the same measure for `COc1ccccc1CNc1ncnc2ccc(-c3cccc(NS(C)(=O)=O)c3)cc12`: 3.98 µM (active).
The same measure, in the same setting: the figure for `COc1ccc(CNc2ncncc2-c2ccccc2OC)c(OC)c1` is 5.01 µM (active); for `COCCn1c(=O)c(-c2cccs2)nc2cnc(Oc3ccccc3)nc21` it is 2 µM (active); for `CN(C)c1ncc2nc(CCc3ccccc3)c(=O)n(CCC#N)c2n1` it is 2 µM (active).
In the case of `CN(C)c1ncc2nc(CCc3ccccc3)c(=O)n(CCc3ccccc3)c2n1`, the Potency was 6.31 µM (active).
For `COc1ccc(CNc2cc(-c3cccc(NS(C)(=O)=O)c3)ncn2)c(OC)c1`, the Potency was 15.8 µM (active).
Same read-out and setting: the figure for `CCNc1ncc2nc(CCc3ccccc3)c(=O)n(Cc3cccc(OC)c3)c2n1` is 12.6 µM (active); for `COCCn1c(=O)c(-c2cc(F)cc(F)c2)nc2cnc(N3CCN(C)CC3)nc21` it is 15.8 µM (active); for `CN(Cc1ccco1)c1nc(-c2ccccc2C(F)(F)F)nc2ccccc12` it is 2 µM (active).
For `N#CCCn1c(=O)c(-c2cccc(C#N)c2)nc2cnc(Oc3cccc(Cl)c3)nc21`, the “activity change, negative = inhibition” value was -17.1%.
Take `Cn1cc(-c2nc3cnc(N4CCNCC4)nc3n(C3CC3)c2=O)c2ccccc21`: the Potency is 12.6 µM (active).
On the same count and under the same terms, the same measure for `COCCn1c(=O)c(-c2ccccc2)nc2cnc(Oc3cccc(Cl)c3)nc21`: 1 µM (active); for `Clc1ccccc1-c1nc(-n2ccnc2)c2ccccc2n1`: 0.158 µM (active); for `COc1ccc(-n2c(=O)c(CCc3ccccc3)nc3cnc(OC)nc32)cc1`: 15.8 µM (active).
`COc1ccc(Oc2ncc3nc(-c4cccc(C#N)c4)c(=O)n(Cc4cccc(OC)c4)c3n2)cc1`: the “activity change, negative = inhibition” value was -8.5%.
Take `N#Cc1cccc(-c2nc(NCCN3CCOCC3)c3ccccc3n2)c1`: the Potency is 1 µM (active).
